# From the supplement of paper PMC4709259
# Where a name gives a salt, the structure may show the parent alone. ± gives the standard deviation.
# Assays:
# Jurkat [1] = assay: mean cell size (FSC-A) relative to DMSO control (fraction of control); higher = larger cells; settings: 48 h
# In short: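 Jurkat cells seeded at 600 cells/µl were incubated 1 h, then exposed for 48h to the Enzo Screen-Well FDA Approved Drug Library v2.0 at 25µM in 0.9% (v/v) final DMSO. Drugs that cut counts below 20% of controls were diluted 10-fold and retested, down to 25nM. Cell count and mean cell size (forward scatter area) were read on an Accuri C6 flow cytometer, relative to solvent-only controls. Plates held 6-12 controls; values are means of 3 biological replicates.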
# Jurkat [2] = assay: cell count relative to DMSO control (fraction of control); higher = more cells (less growth inhibition); settings: 48 h
Structure (SMILES),mean cell size (Jurkat [1]),cell count (Jurkat [2])
CC[C@@H](C(N)=O)N1CCCC1=O [Levetiracetam] (concentration: 25 µM),0.968 ± 0.018,0.603 ± 0.1
Oc1ccc2c(c1)[C@@]13CCCC[C@@]1(O)[C@@H](C2)N(CC1CCC1)CC3 [Butorphanol-(+)-Tartrate (Schedule Iv)] (concentration: 25 µM),0.952 ± 0.049,0.586 ± 0.075
CC(O)(CS(=O)(=O)c1ccc(F)cc1)C(=O)Nc1ccc(C#N)c(C(F)(F)F)c1 (stereo not drawn) [Bicalutamide] (concentration: 25 µM),0.973 ± 0.027,0.836 ± 0.064
CCN(C(C)=O)c1cccc(-c2ccnc3c(C#N)cnn23)c1 [Zaleplon] (concentration: 25 µM),1 ± 0.059,0.664 ± 0.14
CC1C=CC=CCCC=CC=CC=CC=CC(OC2OC(C)C(O)C(N)C2O)CC2OC(O)(CC(O)C(O)CCC(O)CC(O)CC(O)CC(=O)OC(C)C(C)C1O)CC(O)C2C(=O)O (stereo not drawn) [Nystatin] (concentration: 25 µM),0.8944 ± 0.0084,0.729 ± 0.11
CC(C)N(CCC(C(N)=O)(c1ccccc1)c1ccccn1)C(C)C (stereo not drawn) [Disopyramide] (concentration: 25 µM),0.985 ± 0.041,0.733 ± 0.14
NCC(CC(=O)O)c1ccc(Cl)cc1 (stereo not drawn) [Baclofen] (concentration: 25 µM),0.985 ± 0.044,0.555 ± 0.08
CC[C@@H](CO)NC(=O)[C@@H]1C=C2c3cccc4[nH]cc(c34)C[C@H]2N(C)C1 [Methylergonovine Maleate] (concentration: 25 µM),1.01 ± 0.016,0.865 ± 0.15
COc1ccc(C(CN(C)C)C2(O)CCCCC2)cc1 (stereo not drawn) [Venlafaxine·HCl] (concentration: 25 µM),0.987 ± 0.021,0.498 ± 0.12
